Assay results reported in PubChem BioAssay AID1159580 (chemical genetic matrix, 2015).
Several values for one entry are separate records, joined by “and”; a condition that tells them apart may be missing. Equal values may be shown once. The campaign covered roughly 5,500 compounds. About 2,000 (36%) were called active. Roughly 18% stayed inconclusive and do not appear here. Rule as the data show it: active = normalized growth mostly below about 0.91 (no sharp cut-off); inconclusive = no clear call, values can overlap the other calls; inactive = mostly above about 0.92. Some of the results follow.

Experiment: chemical genetic growth profiling, strain panel (AID 1159580);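 also: tested at 20 µM; growth read once vehicle control cultures reached saturation at 30 °C; 1 = growth at the plate median or of vehicle wells; lower values mean less growth of the strain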
Conditions: S. cerevisiae deletion strains, growth OD

Measured: normalized growth

O=c1cc[nH]c(=S)[nH]1
inactive: locus YAL013W, strain DEP1, active compounds read low 1.03 | locus YAL021C, strain ccr4, active compounds read low 1.03 | locus YAL026C, strain drs2, active compounds read low 0.987 | locus YAL030W, strain snc1, active compounds read low 1 | locus YBL061C, strain skt5, active compounds read low 1 | locus YBR009C, strain hhf1, active compounds read low 0.964 | locus YBR021W, strain FUR4, active compounds read low 1.02 | locus YBR023C, strain chs3, active compounds read low 1.01 | locus YBR171W, strain sec66, active compounds read low 1.01 | locus YBR229C, strain ROT2, active compounds read low 1.01 | locus YBR231C, strain swc5, active compounds read low 1.02 | locus YBR279W, strain paf1, active compounds read low 0.997 | locus YCL011C, strain gbp2, active compounds read low 0.997 | locus YCL016C, strain dcc1, active compounds read low 1 | locus YCL029C, strain bik1, active compounds read low 1.01 | locus YCL061C, strain MRC1, active compounds read low 1.03 | locus YCL069W, strain vba3, active compounds read low 1.01 | locus YCR088W, strain abp1, active compounds read low 1.01 | locus YDL005C, strain med2, active compounds read low 1.04 | locus YDL035C, strain GPR1, active compounds read low 1.02 | locus YDL040C, strain nat1, active compounds read low 1.01 | locus YDL074C, strain BRE1, active compounds read low 1.03 | locus YDL101C, strain DUN1, active compounds read low 1.03 | locus YDL134C, strain PPH21, active compounds read low 1.02 | locus YDL185W, strain tfp1, active compounds read low 1.01 | locus YDL192W, strain arf1, active compounds read low 1.02 | locus YDR001C, strain nth1, active compounds read low 1 | locus YDR069C, strain doa4, active compounds read low 1.04 | locus YDR101C, strain arx1, active compounds read low 1.01 | locus YDR137W, strain rgp1, active compounds read low 1.04 | locus YDR150W, strain NUM1, active compounds read low 1.01 | locus YDR159W, strain sac3, active compounds read low 1.02 | locus YDR162C, strain NBP2, active compounds read low 1.02 | locus YDR195W, strain ref2 1.03 | locus YDR297W, strain sur2, active compounds read low 1.01 | locus YDR318W, strain mcm21, active compounds read low 1.03 | locus YDR334W, strain swr1, active compounds read low 1 | locus YDR335W, strain msn5, active compounds read low 1.01 | locus YDR388W, active compounds read low 1 | locus YDR392W, strain spt3, active compounds read low 0.962 | locus YDR502C, strain sam2, active compounds read low 1.03 | locus YEL003W, strain gim4, active compounds read low 1 | locus YEL037C, strain rad23, active compounds read low 0.991 | locus YEL061C, strain CIN8 (second series), active compounds read low 1 | locus YEL061C, strain CIN8, active compounds read low 1.01 | locus YER015W, strain faa2, active compounds read low 1.01 | locus YER016W, strain bim1, active compounds read low 1.01 | locus YER110C, active compounds read low 1 | locus YER111C, strain swi4, active compounds read low 1.01 | locus YER155C, strain BEM2 (second series), active compounds read low 1.04 | locus YER155C, strain BEM2, active compounds read low 1.01 | locus YER167W, strain BCK2, active compounds read low 1.02 | locus YFR010W, strain ubp6, active compounds read low 0.997 | locus YGL078C, strain dbp3, active compounds read low 1.01 | locus YGL086W, strain mad1, active compounds read low 1 | locus YGL167C, strain pmr1, active compounds read low 1 | locus YGL173C, strain kem1, active compounds read low 1.01 | locus YGL227W, strain vid30, active compounds read low 1.01 | locus YGL240W, strain doc1, active compounds read low 1.07 | locus YGL248W, strain PDE1, active compounds read low 1.01 | locus YGL253W, strain hxk2, active compounds read low 1.03 | locus YGR078C, strain PAC10, active compounds read low 1.03 | locus YGR135W, strain pre9, active compounds read low 1.02 | locus YGR229C, strain SMI1, active compounds read low 1.03 | locus YGR252W, strain gcn5, active compounds read low 1.09 | locus YHR013C, strain ard1, active compounds read low 1.04 | locus YHR027C, strain rpn1, active compounds read low 1 | locus YHR030C, strain SLT2, active compounds read low 1.02 and 0.995 | locus YHR079C, strain IRE1 (second series), active compounds read low 0.999 | locus YHR079C, strain IRE1, active compounds read low 1.01 | locus YHR094C, strain hxt1, active compounds read low 0.983 | locus YHR129C, strain ARP1, active compounds read low 1.01 | locus YHR142W, strain chs7, active compounds read low 0.987 | locus YHR200W, strain rpn10, active compounds read low 1.02 | locus YIL066C, strain RNR3, active compounds read low 1.03 | locus YIL073C, strain SPO22, active compounds read low 1.03 | locus YIL125W, strain kgd1, active compounds read low 1.01 | locus YIR030C, strain dcg1, active compounds read low 1.01 | locus YJL092W, strain hpr5, active compounds read low 1 | locus YJL095W, strain BCK1 (second series), active compounds read low 1.01 | locus YJL095W, strain BCK1, active compounds read low 1.04 and 1.01 | locus YJL115W, strain asf1, active compounds read low 1.01 | locus YJL129C, strain trk1, active compounds read low 1.01 | locus YJL134W, strain LCB3, active compounds read low 1.01 | locus YJL154C, strain vps35, active compounds read low 1.01 | locus YJL164C, strain tpk1, active compounds read low 0.983 | locus YJL166W, strain qcr8, active compounds read low 1.03 | locus YJL168C, strain set2, active compounds read low 0.997 | locus YJL187C, strain SWE1 (second series), active compounds read low 1.04 | locus YJL187C, strain SWE1, active compounds read low 1.01 | locus YJR043C, strain POL32, active compounds read low 1.02 | locus YJR066W, strain TOR1, active compounds read low 0.917
